# Data: PubChem BioAssay (NCI)
# Compounds without any hit were thinned out: in the full panel of roughly 79,000, 15% have a hit. Unmarked numbers belong to inactive results. Active and inactive are the calls of the source. Cut-off read from the data, not from the text of the source: active = growth inhibition above about 70%; inactive = the rest.
# How the values were obtained:
# [1] = NCI Yeast Anticancer Drug Screen. Data for the rad52 strain (AID 147);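 note: 0% = growth of vehicle-treated control cultures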; conditions: S. cerevisiae rad52 mutant growth inhibition, active compounds read high
# How it was run: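 Screen used a yeast mutant impaired in DNA repair. After compound exposure, growth was measured. Values reflect inhibition compared with vehicle-treated cells.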
# [2] = NCI Yeast Anticancer Drug Screen. Data for the wt1 strain (AID 149);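 note: 0% = growth of vehicle-treated wt1 cultures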; conditions: S. cerevisiae wt1 strain (SPY 50644) growth inhibition, active compounds read high
# How it was run: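 wt1 yeast, compound-treated; % growth inhibition vs vehicle control.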
# [3] = NCI Yeast Anticancer Drug Screen. Data for the rad50EPP+ strain (AID 151);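 note: 0% = growth of vehicle-treated control cultures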; conditions: S. cerevisiae rad50 mutant strain, active compounds read high
# How it was run: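 Exposing the rad50EPP+ strain to each compound, growth was compared with vehicle-only cultures to give inhibition.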
# [4] = NCI Yeast Anticancer Drug Screen. Data for the mgt1 strain (AID 153); conditions: S. cerevisiae mgt1 mutant growth inhibition, active compounds read high
# How it was run: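 Genetically defined yeast (mgt1) treated with compound; inhibition of growth expressed against vehicle-treated controls.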
# [5] = NCI Yeast Anticancer Drug Screen. Data for the rad50 strain (AID 155);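 note: 0% = growth of vehicle-only cultures of the same strain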; conditions: S. cerevisiae rad50 strain growth inhibition, active compounds read high
# How it was run: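 Genetically altered yeast (DNA repair pathway); compound treatment; growth inhibition vs vehicle ctrl.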
# [6] = NCI Yeast Anticancer Drug Screen. Data for the mec2-1 strain (AID 157); conditions: S. cerevisiae mec2-1 strain, active compounds read high
# How it was run: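 Readout is yeast growth inhibition, normalised to vehicle-treated controls, in the mec2-1 strain exposed to compound.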
# [7] = NCI Yeast Anticancer Drug Screen. Data for the rad14 strain (AID 159);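 note: 0% = growth of vehicle-treated control cultures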; conditions: S. cerevisiae rad14 strain growth inhibition, active compounds read high
# How it was run: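 Test compounds were applied to a repair-deficient yeast strain. Its growth was then compared with that of cultures given vehicle alone, and inhibition was expressed relative to those controls.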
# [8] = NCI Yeast Anticancer Drug Screen. Data for the sgs1 mgt1 strain (AID 161);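 note: 0% = growth of cultures given vehicle only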; conditions: S. cerevisiae sgs1 mgt1 strain, active compounds read high
# How it was run: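 Yeast cells carrying a defined DNA-repair defect were exposed to test compounds. Growth inhibition was measured relative to vehicle-treated controls.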
# [9] = NCI Yeast Anticancer Drug Screen. Data for the CLN2oe strain (AID 163);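 note: 0% = growth of vehicle-only control cultures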; conditions: S. cerevisiae CLN2oe strain, active compounds read high
# How it was run: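 Values reflect how much compound exposure reduced yeast growth, referenced to vehicle-exposed cells. Assay organism is a strain with a defined genetic change affecting cell-cycle control.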
# [10] = NCI Yeast Anticancer Drug Screen. Data for the cln2 rad14 strain (AID 165);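 note: 0% = growth equal to vehicle treated cultures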; conditions: S. cerevisiae cln2 rad14 strain, active compounds read high
# How it was run: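 Relative to vehicle controls, growth inhibition of compound-treated cln2 rad14 yeast was recorded.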
# [11] = NCI Yeast Anticancer Drug Screen. Data for the bub3 strain (AID 167); conditions: S. cerevisiae bub3 mutant strain, active compounds read high
# How it was run: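 Yeast carrying a defined mutation is treated with each compound, and growth is compared with that of vehicle-exposed cells to give inhibition.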
# [12] = NCI Yeast Anticancer Drug Screen. Data for the mlh1 strain (AID 171);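 note: 0% = growth of vehicle-treated control cultures of the same strain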; conditions: S. cerevisiae mlh1 strain growth inhibition, active compounds read high
# How it was run: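 Steps: expose the defined-mutant yeast strain to compound; expose a parallel culture to vehicle; measure growth; express compound effect as inhibition relative to the vehicle culture.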
# [13] = NCI Yeast Anticancer Drug Screen. Data for the sgs1 strain (AID 173);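 note: 0% = growth of vehicle-only control cultures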; conditions: S. cerevisiae sgs1 mutant, active compounds read high
# How it was run: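 Treat defined-mutant yeast with compound; measure growth; calculate inhibition relative to vehicle-treated cells.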
# [14] = NCI Yeast Anticancer Drug Screen. Data for the mlh1 rad18 strain (AID 175); conditions: S. cerevisiae mlh1 rad18 strain growth inhibition, active compounds read high
# How it was run: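 Test agents were incubated with a yeast strain of defined genotype (DNA damage repair defect). Inhibition of growth was derived by comparison with vehicle-exposed cultures.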
# [15] = NCI Yeast Anticancer Drug Screen. Data for the rad18 strain (AID 177); conditions: S. cerevisiae rad18 mutant growth inhibition, active compounds read high
# How it was run: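 A genetically defined yeast mutant impaired in DNA damage repair was treated with test compounds, then its growth was measured against cultures receiving vehicle alone.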
# [16] = at 5.0 µM (retest, dose inferred, filed as 0.5)
# [17] = at 50.0 µM (retest, dose inferred, filed as 5.0)
compound,measurement,setting,value
CC(=O)O/N=C1C=C/C(=C(/C#N)c2ccccc2)C=C/1C,growth inhibition,[1]; at 1.2 µM,6%
same,growth inhibition,[1]; at 3.7 µM,15%
same,growth inhibition,[1]; at 11.0 µM,63%
same,growth inhibition,[1]; at 33.0 µM,99% (active)
same,growth inhibition,[1]; at 100.0 µM,96% (active)
same,growth inhibition,[2]; at 1.2 µM,3%
same,growth inhibition,[2]; at 3.7 µM,5%
same,growth inhibition,[2]; at 11.0 µM,24%
same,growth inhibition,[2]; at 33.0 µM,99% (active)
same,growth inhibition,[2]; at 100.0 µM,97% (active)
same,growth inhibition,[3]; at 1.2 µM,43%
same,growth inhibition,[3]; at 3.7 µM,81% (active)
same,growth inhibition,[3]; at 11.0 µM,95% (active)
same,growth inhibition,[3]; at 33.0 µM,97% (active)
same,growth inhibition,[3]; at 100.0 µM,94% (active)
same,growth inhibition,[4]; at 1.2 µM,2%
same,growth inhibition,[4]; at 3.7 µM,6%
same,growth inhibition,[4]; at 11.0 µM,75% (active)
same,growth inhibition,[4]; at 33.0 µM,99% (active)
same,growth inhibition,[4]; at 100.0 µM,96% (active)
same,growth inhibition,[5]; at 1.2 µM,5%
same,growth inhibition,[5]; at 3.7 µM,10%
same,growth inhibition,[5]; [16],41%
same,growth inhibition,[5]; at 11.0 µM,37%
same,growth inhibition,[5]; at 33.0 µM,98% (active)
same,growth inhibition,[5]; [17],98% (active)
same,growth inhibition,[5]; at 50.0 µM,99.5% (active)
same,growth inhibition,[5]; at 100.0 µM,94% (active)
same,growth inhibition,[6]; at 1.2 µM,-1%
same,growth inhibition,[6]; at 3.7 µM,4%
same,growth inhibition,[6]; [16],16%
same,growth inhibition,[6]; at 11.0 µM,19%
same,growth inhibition,[6]; at 33.0 µM,99% (active)
same,growth inhibition,[6]; [17],98% (active)
same,growth inhibition,[6]; at 50.0 µM,99.5% (active)
same,growth inhibition,[6]; at 100.0 µM,96% (active)
same,growth inhibition,[7]; at 1.2 µM,1%
same,growth inhibition,[7]; at 3.7 µM,7%
same,growth inhibition,[7]; at 11.0 µM,25%
same,growth inhibition,[7]; at 33.0 µM,99% (active)
same,growth inhibition,[7]; at 100.0 µM,96% (active)
same,growth inhibition,[8]; [16],77% (active)
same,growth inhibition,[8]; [17],99% (active)
same,growth inhibition,[8]; at 50.0 µM,99.2% (active)
same,growth inhibition,[9]; at 1.2 µM,-6%
same,growth inhibition,[9]; at 3.7 µM,0%
same,growth inhibition,[9]; at 11.0 µM,16%
same,growth inhibition,[9]; at 33.0 µM,99% (active)
same,growth inhibition,[9]; at 100.0 µM,96% (active)
same,growth inhibition,[10]; [16],4%
same,growth inhibition,[10]; [17],98% (active)
same,growth inhibition,[10]; at 50.0 µM,99% (active)
same,growth inhibition,[11]; at 1.2 µM,-8%
same,growth inhibition,[11]; at 3.7 µM,-11%
same,growth inhibition,[11]; [16],0%
same,growth inhibition,[11]; at 11.0 µM,4%
same,growth inhibition,[11]; at 33.0 µM,99% (active)
same,growth inhibition,[11]; [17],99% (active)
same,growth inhibition,[11]; at 50.0 µM,99.5% (active)
same,growth inhibition,[11]; at 100.0 µM,91% (active)
same,growth inhibition,[12]; at 1.2 µM,3%
same,growth inhibition,[12]; at 3.7 µM,8%
same,growth inhibition,[12]; at 11.0 µM,53%
same,growth inhibition,[12]; at 33.0 µM,99% (active)
same,growth inhibition,[12]; at 100.0 µM,95% (active)
same,growth inhibition,[13]; at 1.2 µM,21%
same,growth inhibition,[13]; at 3.7 µM,54%
same,growth inhibition,[13]; at 11.0 µM,94% (active)
same,growth inhibition,[13]; at 33.0 µM,99% (active)
same,growth inhibition,[13]; at 100.0 µM,95% (active)
same,growth inhibition,[14]; [16],49%
same,growth inhibition,[14]; [17],98% (active)
same,growth inhibition,[14]; at 50.0 µM,98.8% (active)
same,growth inhibition,[15]; at 1.2 µM,12%
same,growth inhibition,[15]; at 3.7 µM,26%
same,growth inhibition,[15]; at 11.0 µM,56%
same,growth inhibition,[15]; at 33.0 µM,99% (active)
same,growth inhibition,[15]; at 100.0 µM,95% (active)
COc1cc(C(=O)C=O)cc(OC)c1OC,growth inhibition,[1]; at 1.2 µM,1%
same,growth inhibition,[1]; at 3.7 µM,3%
same,growth inhibition,[1]; at 11.0 µM,1%
same,growth inhibition,[1]; at 33.0 µM,0%
same,growth inhibition,[1]; at 100.0 µM,86% (active)
same,growth inhibition,[2]; at 1.2 µM,-3%
same,growth inhibition,[2]; at 3.7 µM,-4%
same,growth inhibition,[2]; at 11.0 µM,-7%
same,growth inhibition,[2]; at 33.0 µM,-5%
same,growth inhibition,[2]; at 100.0 µM,61%
same,growth inhibition,[3]; at 1.2 µM,1%
same,growth inhibition,[3]; at 3.7 µM,5%
same,growth inhibition,[3]; at 11.0 µM,6%
same,growth inhibition,[3]; at 33.0 µM,16%
same,growth inhibition,[3]; at 100.0 µM,58%
same,growth inhibition,[4]; at 1.2 µM,1%
same,growth inhibition,[4]; at 3.7 µM,-3%
same,growth inhibition,[4]; at 11.0 µM,-4%
same,growth inhibition,[4]; at 33.0 µM,14%
same,growth inhibition,[4]; at 100.0 µM,94% (active)
same,growth inhibition,[5]; at 1.2 µM,0%
same,growth inhibition,[5]; at 3.7 µM,-5%
same,growth inhibition,[5]; [16],-156%
same,growth inhibition,[5]; at 11.0 µM,9%
same,growth inhibition,[5]; at 33.0 µM,19%
same,growth inhibition,[5]; [17],44%
same,growth inhibition,[5]; at 50.0 µM,44.3%
same,growth inhibition,[5]; at 100.0 µM,91% (active)
same,growth inhibition,[6]; at 1.2 µM,1%
same,growth inhibition,[6]; at 3.7 µM,-1%
same,growth inhibition,[6]; [16],-53%
same,growth inhibition,[6]; at 11.0 µM,6%
same,growth inhibition,[6]; at 33.0 µM,-4%
same,growth inhibition,[6]; [17],3%
same,growth inhibition,[6]; at 50.0 µM,57%
same,growth inhibition,[6]; at 100.0 µM,90% (active)
same,growth inhibition,[7]; at 1.2 µM,-3%
same,growth inhibition,[7]; at 3.7 µM,-7%
same,growth inhibition,[7]; at 11.0 µM,-5%
same,growth inhibition,[7]; at 33.0 µM,9%
same,growth inhibition,[7]; at 100.0 µM,95% (active)
same,growth inhibition,[8]; [16],-67%
same,growth inhibition,[8]; [17],60%
same,growth inhibition,[8]; at 50.0 µM,73% (active)
same,growth inhibition,[9]; at 1.2 µM,0%
same,growth inhibition,[9]; at 3.7 µM,-5%
same,growth inhibition,[9]; at 11.0 µM,-7%
same,growth inhibition,[9]; at 33.0 µM,6%
same,growth inhibition,[9]; at 100.0 µM,85% (active)
same,growth inhibition,[10]; [16],-65%
same,growth inhibition,[10]; [17],8%
same,growth inhibition,[10]; at 50.0 µM,37.5%
same,growth inhibition,[11]; at 1.2 µM,-6%
same,growth inhibition,[11]; at 3.7 µM,-6%
same,growth inhibition,[11]; [16],-66%
same,growth inhibition,[11]; at 11.0 µM,-8%
same,growth inhibition,[11]; at 33.0 µM,-8%
same,growth inhibition,[11]; [17],33%
same,growth inhibition,[11]; at 50.0 µM,31.9%
same,growth inhibition,[11]; at 100.0 µM,87% (active)
same,growth inhibition,[12]; at 1.2 µM,9%
same,growth inhibition,[12]; at 3.7 µM,-3%
same,growth inhibition,[12]; at 11.0 µM,-6%
same,growth inhibition,[12]; at 33.0 µM,-8%
same,growth inhibition,[12]; at 100.0 µM,88% (active)
same,growth inhibition,[13]; at 1.2 µM,1%
same,growth inhibition,[13]; at 3.7 µM,4%
same,growth inhibition,[13]; at 11.0 µM,3%
same,growth inhibition,[13]; at 33.0 µM,31%
same,growth inhibition,[13]; at 100.0 µM,97% (active)
same,growth inhibition,[14]; [16],-129%
same,growth inhibition,[14]; [17],52%
same,growth inhibition,[14]; at 50.0 µM,67.4%
same,growth inhibition,[15]; at 1.2 µM,0%
same,growth inhibition,[15]; at 3.7 µM,-2%
same,growth inhibition,[15]; at 11.0 µM,-2%
same,growth inhibition,[15]; at 33.0 µM,5%
same,growth inhibition,[15]; at 100.0 µM,91% (active)
